Data: PubChem BioAssay AID1825 (The Scripps Research Institute Molecular Screening Center, 2009)
Screen size: about 290,000 compounds; about 2,300 (0.79%) were called active. No stated cut-off is given here; in the data, active means inhibition above about 22%; inactive means the rest. This excerpt belongs to a sample that is enriched for actives.

Assay: IEC-6 cell viability reduction – luminescence, cytotoxicity control for KLF5 inhibitor project, primary screen (AID 1825);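 further: 0% = plate median of test compound wells and 100% = cytotoxic reference compound wells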
Conditions: IEC-6 cytotoxicity, at 5 µM, stronger effect = higher value

Row | Structure (SMILES) | inhibition
1 | CCOc1ccccc1NC(=O)Cn1nnc(C(=O)NCc2cccs2)c1N | 84.2% (active)
2 | COCCN1C(=O)C(=O)/C(=C(/O)c2ccc(S(=O)(=O)N3CCOCC3)cc2)C1c1ccc(O)c(OC)c1 (configuration not stated) | -5.5% (inactive)
3 | CC(C)c1ccc(/C=C2\NC(=O)NC2=O)cc1 | -2.7% (inactive)
4 | CCC(=O)Nc1ccc(C(=O)NNC(=O)c2ccc(Cl)cc2)cc1 | 2.4% (inactive)
5 | Cc1cccc(/C=N/NC(=O)CNc2cccc3ccccc23)n1 | 37.6% (active)
6 | CCCCCCn1cc(C(=O)O)c(=O)c2cc(F)c(N3CCCCC3)cc21 | 2.5% (inactive)
7 | CCn1ccnc1CN(C)C(=O)c1cc(COc2ccc(-n3cncn3)cc2)on1 | -7.1% (inactive)
8 | Cc1ccc(/C=N/NC(=O)COc2ccccc2-c2ccccc2)cc1 | 85.6% (active)
9 | CCOc1cccc(-n2nnnc2-c2ccc(OC)cc2)c1 | 58.4% (active)
10 | CCOC(=O)C(C(=O)OCC)C(C#N)c1ccccc1 (configuration not stated) | 3.7% (inactive)
11 | Cc1ccc(-c2cc(=O)c3ccc(Cl)cc3[nH]2)cc1 | 0.6% (inactive)
12 | Fc1ccc(-n2c(Cc3ccccc3)nnc2SCc2nc(-c3ccc(Cl)cc3)no2)cc1 | -0.4% (inactive)
13 | CCc1cccc(NC(=O)C2CCCN(S(=O)(=O)c3ccc4[nH]c(=O)ccc4c3)C2)c1 (configuration not stated) | -2.8% (inactive)
14 | CC1CN(C(=S)Nc2ccccc2F)CC(C)O1 (configuration not stated) | 1.8% (inactive)
15 | Cc1ccc(Oc2nc(-c3ccccn3)nc3ccccc23)cc1 | 8.9% (inactive)
16 | Cc1oc2cc3oc(=O)ccc3cc2c1C | 3.1% (inactive)
17 | CCC(CC)c1nnc(NC(=O)C2CCN(C(=O)c3ccco3)CC2)s1 | -0.9% (inactive)
18 | CCCOc1ccc(C2=CSC3=NCCN23)cc1Cl | -2.6% (inactive)
19 | COc1ccc(-c2nc3n(c(=O)c2C#N)CCS3)c(OC)c1 | 1.6% (inactive)
20 | O=C(Nc1nnc(S(=O)(=O)N2CCOCC2)s1)c1cccc(Br)c1 | 0.3% (inactive)
21 | CCOc1c(Nc2cccc(Cl)c2)c(=O)c1=O | 23.4% (active)
22 | CC(C)[C@@H](C(=O)O)N(Cc1cccc(CN([C@H](C(=O)O)C(C)C)S(C)(=O)=O)c1)S(C)(=O)=O | -3.4% (inactive)
23 | COc1ccccc1CNC(=O)C1CCN(S(=O)(=O)c2ccc3c(c2)CC(C)N3C(=O)C2CC2)CC1 (configuration not stated) | 3.9% (inactive)
24 | CC1CCCN(S(=O)(=O)c2ccc(C(=O)Nc3nnc(-c4ccncc4)o3)cc2)C1 (configuration not stated) | -1% (inactive)

Row | Structure (SMILES) | inhibition
25 | CCc1nn(CCCC(=O)Nc2ccc(C)cc2C)c(=O)c2cc3occc3n12 | -4.9% (inactive)
26 | COC(=O)Nc1nc2ccc(Sc3ccccc3)cc2[nH]1 | 81.4% (active)
27 | Nc1c(C(=O)NCc2ccccc2)nnn1Cc1cccc(Cl)c1 | 24.6% (active)
28 | COc1ccc(/C=C/C(=O)Nc2ccc(C34CC5CC(CC(O)(C5)C3)C4)cc2)cc1OC | 18.5% (inactive)
29 | C[C@@H](NC(=O)[C@@H]1Cc2ccccc2CN1)C(=O)NC1CCCC1 | 0.2% (inactive)
30 | COc1cc(C(=O)OC2CCOC2=O)c([N+](=O)[O-])cc1OC (configuration not stated) | -4% (inactive)
31 | COc1ccc(C)cc1Nc1nc(C)nc2c1oc1ccccc12 | 34.1% (active)
32 | O=C(NCCc1ccccn1)c1cccnc1Oc1ccc(Cl)cc1 | 5% (inactive)
33 | CC(C)CC(=O)N1CCN(Cc2ccccc2Br)CC1 | 1.6% (inactive)
34 | COc1cccc(-c2cc(C(=O)N3CCN(c4ccccc4OC)CC3)no2)c1 | 12.1% (inactive)
35 | COc1ccc(C(=O)Nc2ccc(NC(=O)C(C)C)nc2)cc1 | -0.5% (inactive)
36 | C=CCOC(=O)C1=C(C)NC(SCC(=O)OCC)=C(C#N)C1c1ccc(C)cc1 (configuration not stated) | 0.1% (inactive)
37 | O=C(CNC(=O)c1ccc(Br)o1)Nc1ccccc1 | -1.9% (inactive)
38 | COC(=O)c1ccc(S(=O)(=O)N2CCc3ccccc3C2)cc1 | 1.8% (inactive)
39 | Cc1nc2ccccc2c(=O)n1Cc1ccc([N+](=O)[O-])cc1 | -1.7% (inactive)
40 | CN(Cc1ccccc1)S(=O)(=O)c1nnc(NC(=O)c2ccccc2F)s1 | 4.7% (inactive)
41 | COc1ccc(S(=O)(=O)N(CC(=O)N/N=C/c2ccccc2C(=O)O)c2ccccc2OC)cc1 | 2.9% (inactive)
42 | S=C(Nc1ccc(Br)cc1)NC1CCN(Cc2ccccc2)CC1 | 11.3% (inactive)
43 | COc1ccc(Oc2c(Cl)cnn(-c3ccccc3)c2=O)cc1 | 1.3% (inactive)
44 | CC(C)(C)Nc1nc(-c2ccccn2)nc2ccccc12 | 91.3% (active)
45 | CCCOc1ccccc1C1CC(=O)Nc2cc3c(cc21)OCO3 (configuration not stated) | 77.5% (active)
46 | Cc1ccc(-c2cc(C(=O)NCC3CCCO3)c3ccccc3n2)o1 (configuration not stated) | -6% (inactive)
47 | Clc1ccc(N/N=C/c2cccs2)nn1 | -1.4% (inactive)
